Reference: PubChem BioAssay (Tox21)
Inconclusive results are not listed. Calls of active or inactive are those of the source. Unless noted, calls follow the shape of the full dose curve.

Experiments:
[1] = Nuclear factor erythroid 2-related factor 2/antioxidant responsive element (Nrf2/ARE) small molecule agonists: qHTS cell viability counter screen in human keratinocytes (AID 1919968; active = well fitted curve in the direction sought with a large enough effect in the repeat runs; an effect the other way counts as inactive or inconclusive; also: nearly all actives have a fitted effect of over 55% in size; also: potency is read from the fitted curve at half-maximal effect)
Procedure, shortened: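 Measured as CellTiter-Fluor fluorescence, this readout tracks cytotoxicity in the same wells as the ARE-luciferase screen. HaCaT reporter cells (1,500/well) received compounds after a 5 h pre-incubation and were exposed for 23 h.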

[2] = Nuclear factor erythroid 2-related factor 2/antioxidant responsive element (Nrf2/ARE) small molecule agonists: luciferase reporter gene qHTS assay in human keratinocytes (AID 1919969); also: nearly all actives have a fitted effect of over 35% in size
[3] = molecular target: Gonadotropin-releasing hormone receptor (Homo sapiens) (UniProt P30968); assay: Human gonadotropin-releasing hormone receptor (GnRHR) small molecule agonists, calcium flux assay in GnRHR-HEK293 cells (AID 1920063); also: nearly all actives have a fitted effect of over 35% in size
Sequence of Gonadotropin-releasing hormone receptor (Homo sapiens) (P30968 whole entry, looked up): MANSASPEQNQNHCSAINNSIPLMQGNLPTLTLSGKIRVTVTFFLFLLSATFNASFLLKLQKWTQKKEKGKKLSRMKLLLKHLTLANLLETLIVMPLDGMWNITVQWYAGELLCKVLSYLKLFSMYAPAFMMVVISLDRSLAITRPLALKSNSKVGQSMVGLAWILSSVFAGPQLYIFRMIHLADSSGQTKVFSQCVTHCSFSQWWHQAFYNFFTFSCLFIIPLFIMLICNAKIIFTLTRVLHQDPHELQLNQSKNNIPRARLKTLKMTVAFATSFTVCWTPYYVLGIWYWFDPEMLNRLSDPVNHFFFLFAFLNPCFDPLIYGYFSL
Procedure, shortened: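 Fluorescence kinetics (480 nm excitation, 540 nm emission; 3 min, 1 s steps) report calcium mobilisation in human GnRHR-HEK293 cells in agonist mode. Dye incubation: 1 h, 37 C.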

[4] = molecular target: KiSS-1 receptor (Homo sapiens) (UniProt Q969F8); assay: Human kisspeptin (KISS1R) small molecule agonists, calcium flux assay in KISS1R-HEK293 cells (AID 1920064; active = well fitted curve in the direction sought with a large enough effect in the repeat runs; an effect the other way counts as inactive or inconclusive)
Sequence of KiSS-1 receptor (Homo sapiens) (Q969F8 whole entry, looked up): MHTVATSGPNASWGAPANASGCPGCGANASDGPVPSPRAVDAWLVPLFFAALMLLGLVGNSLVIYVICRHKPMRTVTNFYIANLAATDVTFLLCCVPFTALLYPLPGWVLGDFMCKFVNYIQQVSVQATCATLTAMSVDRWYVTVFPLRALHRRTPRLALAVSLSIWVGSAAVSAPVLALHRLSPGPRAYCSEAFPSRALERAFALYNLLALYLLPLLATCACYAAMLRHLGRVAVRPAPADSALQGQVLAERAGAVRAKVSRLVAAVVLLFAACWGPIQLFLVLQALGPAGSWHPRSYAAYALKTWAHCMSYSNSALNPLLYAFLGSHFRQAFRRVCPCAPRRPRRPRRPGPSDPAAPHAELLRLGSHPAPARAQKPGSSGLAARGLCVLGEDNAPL
Procedure, shortened: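 Measures KISS1R agonism through calcium-sensitive dye fluorescence in stably transfected HEK293 cells, read for 3 min after pin-tool compound delivery; 15-point titrations in triplicate.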

[5] = G protein-coupled receptor (GPCR) small molecule agonists, calcium flux assay: HEK293 wild type cell line counter screen (AID 1920065)
Procedure, shortened: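 Readout: fluorescence at 480 nm excitation/540 nm emission, sampled at 1 s intervals for 3 min. Cells had been cultured 18 h, then dye-loaded 1 h at 37 C before compound or ATP addition.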

[6] = p53 small molecule agonists, cell-based qHTS assay with rat liver microsomes (AID 1963578)
Procedure, shortened: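 Agonist mode in p53RE-bla reporter cells, with compounds co-incubated 16 h at 37 C alongside 0.5 mg/mL rat liver microsomes and 0.5 mg/mL NADPH (final), followed by a 2 h LiveBLAzer detection step.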

[7] = p53 small molecule agonists, cell-based qHTS assay with human liver microsomes: qHTS cell viability counter screen (AID 1963579); also: nearly all actives have a fitted effect of over 45% in size
Procedure, shortened: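 Metabolically activated exposure: compounds, human liver microsomes and NADPH (0.5 mg/mL final apiece) were added to p53RE-bla cells seeded 5 h earlier, left 16 h at 37 C, and then assessed for viability by CellTiter-Glo luminescence.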

[8] = p53 small molecule agonists, cell-based qHTS assay with rat liver microsomes: qHTS cell viability counter screen (AID 1963580); also: nearly all actives have a fitted effect of over 45% in size; also: potency is read from the fitted curve at half-maximal effect
Procedure, shortened: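 HCT-116 p53RE-bla, 4,000 cells/well, 5 h pre-incubation; cpd + rat liver microsomes 0.5 mg/mL + NADPH 0.5 mg/mL (final); 16 h, 37 C; CellTiter-Glo, 30 min RT; luminescence.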

[9] = p53 small molecule agonists, cell-based qHTS assay: qHTS cell viability counter screen (AID 1963581); also: nearly all actives have a fitted effect of over 45% in size
Procedure, shortened: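 In the same plates used for the p53 bla reporter, HCT-116 cells given compounds for 16 h at 37 C received CellTiter-Glo; luminescence was recorded 30 min later at room temperature.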

[10] = p53 small molecule agonists, cell-based qHTS assay (AID 1963582; active = well fitted activation curve with a large enough effect in the signal ratio in the repeat runs, not every such curve was filed as active; the % refers to the signal ratio)
Procedure, shortened: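 Compounds are pin-transferred in DMSO onto p53RE-bla cells and incubated 16 h at 37 C. The B/G FRET beta-lactamase substrate is then applied for 2 h at RT and fluorescence recorded.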

[11] = molecular target: 5-hydroxytryptamine receptor 2A (Homo sapiens) (UniProt P28223); assay: 5-hydroxytryptamine receptor 2A (HTR2A) small molecule antagonists, cell-based qHTS assay (AID 1963586); also: nearly all actives have a fitted effect of over 45% in size; also: potency is read from the fitted curve at half-maximal effect
Sequence of 5-hydroxytryptamine receptor 2A (Homo sapiens) (P28223 whole entry, looked up): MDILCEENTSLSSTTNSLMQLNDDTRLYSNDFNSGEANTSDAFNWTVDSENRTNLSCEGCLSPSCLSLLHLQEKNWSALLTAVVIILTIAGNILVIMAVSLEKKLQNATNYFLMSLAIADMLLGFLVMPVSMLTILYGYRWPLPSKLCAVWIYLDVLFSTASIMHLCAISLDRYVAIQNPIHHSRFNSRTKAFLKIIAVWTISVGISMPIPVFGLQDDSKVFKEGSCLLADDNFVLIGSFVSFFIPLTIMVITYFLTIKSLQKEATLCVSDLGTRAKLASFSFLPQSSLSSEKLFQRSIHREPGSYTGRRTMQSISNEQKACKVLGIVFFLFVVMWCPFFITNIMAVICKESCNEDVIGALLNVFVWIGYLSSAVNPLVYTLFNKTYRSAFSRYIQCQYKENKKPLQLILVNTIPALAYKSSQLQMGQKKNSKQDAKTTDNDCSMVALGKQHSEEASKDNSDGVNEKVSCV
Procedure, shortened: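 Antagonist-mode intracellular calcium assay: DOI (4 nM) added after 5 min compound pre-incubation at room temperature to dye-loaded HTR2A-CHO cells. Fluorescence followed for 3 min, sampled every second.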

[12] = molecular target: 5-hydroxytryptamine receptor 2A (Homo sapiens) (UniProt P28223); assay: 5-hydroxytryptamine receptor 2A (HTR2A) small molecule agonists, cell-based qHTS assay (AID 1963587); also: nearly all actives have a fitted effect of over 30% in size
Procedure, shortened: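 Kinetic calcium-flux fluorescence (2 min, 1 sec intervals) after compound addition in agonist mode. HTR2A-CHO cells were cultured 18 h, then dye-loaded 1 h at 37 C.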

[13] = molecular target: Muscarinic acetylcholine receptor M1 (Homo sapiens) (UniProt P11229); assay: Cholinergic receptor muscarinic 1 (CHRM1) small molecule antagonists, cell-based qHTS assay (AID 1963588); also: nearly all actives have a fitted effect of over 40% in size; also: potency is read from the fitted curve at half-maximal effect
Sequence of Muscarinic acetylcholine receptor M1 (Homo sapiens) (P11229 whole entry, looked up): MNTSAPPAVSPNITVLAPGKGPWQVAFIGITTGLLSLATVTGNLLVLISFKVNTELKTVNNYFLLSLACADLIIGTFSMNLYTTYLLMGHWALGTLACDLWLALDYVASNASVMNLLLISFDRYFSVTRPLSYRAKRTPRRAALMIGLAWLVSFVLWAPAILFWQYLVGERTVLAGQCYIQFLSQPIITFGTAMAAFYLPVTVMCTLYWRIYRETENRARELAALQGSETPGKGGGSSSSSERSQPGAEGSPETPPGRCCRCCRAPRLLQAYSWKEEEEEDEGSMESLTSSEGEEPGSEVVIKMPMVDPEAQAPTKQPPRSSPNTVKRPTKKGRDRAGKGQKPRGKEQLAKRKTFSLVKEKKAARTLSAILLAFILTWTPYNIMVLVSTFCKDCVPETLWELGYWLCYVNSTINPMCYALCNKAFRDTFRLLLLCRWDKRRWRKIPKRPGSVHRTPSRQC
Procedure, shortened: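 CHRM1-CHO calcium-flux assay, antagonist mode. Cells were seeded 18 h, dye-loaded 1 h at 37 C and given compound for 5 min at RT, then acetylcholine was added at 50nM. FDSS fluorescence was read 3 min; 15 concentrations, three runs.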

[14] = molecular target: Muscarinic acetylcholine receptor M1 (Homo sapiens) (UniProt P11229); assay: Cholinergic receptor muscarinic 1 (CHRM1) small molecule agonists, cell-based qHTS assay (AID 1963589); also: nearly all actives have a fitted effect of over 35% in size
Procedure, shortened: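 Each compound was tested at 15 concentrations across three independent runs on dye-loaded CHO cells stably expressing human CHRM1, reading intracellular calcium fluorescence kinetically at 1 sec intervals.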

[15] = cAMP Responsive Elements (CRE) small molecule agonists, cell-based qHTS assay (AID 1963590)
Procedure, shortened: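 Cell line: CRE-bla HEK 293T; medium DMEM/10% dialyzed FBS/0.1 mM NEAA/1 mM pyruvate/25 mM HEPES; 3 h compound exposure; beta-lactamase FRET readout after 2 h substrate loading at RT.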

[16] = cAMP Responsive Elements (CRE) small molecule antagonists, cell-based qHTS assay (AID 1963591; active = well fitted inhibition curve with a large enough effect in the signal ratio in the repeat runs, not every such curve was filed as active; the % refers to the signal ratio)
Procedure, shortened: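 Inhibition of NKH477-driven (0.25 uM final) CRE-beta-lactamase signal in HEK293T cells, 3 h compound exposure at 37 °C, detected by FRET substrate fluorescence.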

[17] = molecular target: Beta-2 adrenergic receptor (Homo sapiens) (UniProt P07550); assay: Adrenergic beta2 receptor (ADRB2) small molecule antagonists, cell-based qHTS assay (AID 1963592); also: nearly all actives have a fitted effect of over 50% in size; also: potency is read from the fitted curve at half-maximal effect
Sequence of Beta-2 adrenergic receptor (Homo sapiens) (P07550 whole entry, looked up): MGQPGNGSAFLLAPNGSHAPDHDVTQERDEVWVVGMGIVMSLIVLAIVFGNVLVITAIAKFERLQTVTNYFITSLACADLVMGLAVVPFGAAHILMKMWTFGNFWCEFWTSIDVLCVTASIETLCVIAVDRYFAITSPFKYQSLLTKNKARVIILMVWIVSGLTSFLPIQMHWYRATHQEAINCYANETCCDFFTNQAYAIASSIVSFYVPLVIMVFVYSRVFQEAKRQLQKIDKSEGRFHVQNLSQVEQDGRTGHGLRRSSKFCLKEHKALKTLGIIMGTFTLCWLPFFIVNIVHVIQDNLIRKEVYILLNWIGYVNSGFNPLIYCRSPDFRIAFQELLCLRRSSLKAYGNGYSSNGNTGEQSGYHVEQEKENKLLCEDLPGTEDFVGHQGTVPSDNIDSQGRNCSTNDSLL
Procedure, shortened: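 Cells (CHO, stable ADRB2 overexpression) incubated 18-20hr at 37C; compounds added from DMSO; agonist mix (1nM isoproterenol, 100uM IBMX, 25uM Ro-20-1724) added; 0.5hr RT; d2-cAMP and anti-cAMP-cryptate added; 1hr RT; 665/615 nm read.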

[18] = molecular target: D(2) dopamine receptor (Homo sapiens) (UniProt P14416); assay: Dopamine D2 receptor (DRD2) small molecule antagonists, cell-based qHTS assay (AID 1963595; active = well fitted inhibition curve with a large enough effect in the signal ratio in the repeat runs, with a control signal flat; the % refers to the signal ratio; also: potency is read from the fitted curve at half-maximal effect)
Sequence of D(2) dopamine receptor (Homo sapiens) (P14416 whole entry, looked up): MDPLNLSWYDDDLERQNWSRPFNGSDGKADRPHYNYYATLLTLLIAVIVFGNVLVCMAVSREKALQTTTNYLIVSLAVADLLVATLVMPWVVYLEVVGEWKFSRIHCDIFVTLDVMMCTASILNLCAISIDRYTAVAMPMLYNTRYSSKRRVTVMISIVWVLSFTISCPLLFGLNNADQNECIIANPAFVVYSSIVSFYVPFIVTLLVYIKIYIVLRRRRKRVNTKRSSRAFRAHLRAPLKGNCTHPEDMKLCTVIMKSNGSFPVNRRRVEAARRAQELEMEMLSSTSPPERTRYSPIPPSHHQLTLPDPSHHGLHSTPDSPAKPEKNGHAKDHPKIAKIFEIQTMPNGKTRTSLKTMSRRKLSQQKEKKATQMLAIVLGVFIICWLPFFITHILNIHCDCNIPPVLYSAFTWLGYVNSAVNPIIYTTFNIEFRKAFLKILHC
Procedure, shortened: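 Antagonism was scored as restored cAMP in HEK293-DRD2 cells. These cells were stimulated with 200 nM NKH477 and 12 nM quinpirole for 30 min at room temperature, in the presence of 0.1 mM Ro20-1724.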

[19] = molecular target: Beta-2 adrenergic receptor (Homo sapiens) (UniProt P07550); assay: Adrenergic beta2 receptor (ADRB2) small molecule agonists, cell-based qHTS assay (AID 1963593);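 also: CHO cells stably overexpressing human ADRB2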
Procedure, shortened: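 CHO cells stably over-expressing ADRB2 were plated overnight at 37C, then dosed with compounds plus a stimulation mix containing 100uM IBMX and 25uM Ro-20-1724 for 0.5hr at room temperature. cAMP was measured by HTRF competition, 1hr.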

[20] = molecular target: D(2) dopamine receptor (Homo sapiens) (UniProt P14416); assay: Dopamine D2 receptor (DRD2) small molecule agonists, cell-based qHTS assay (AID 1963594); also: nearly all actives have a fitted effect of over 35% in size
Procedure, shortened: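 cAMP accumulation in DRD2-HEK293 cells measured by HTRF after 1 h detection; compounds added 10 min before NKH477 (200nM […]) forskolin-analogue stimulation, 30 min at room temperature, with Ro20-1724 present at 0.1 mM final.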

Measured: Potency

CC(=O)OC(C(=O)c1ccccc1)c1ccccc1 (stereo not drawn)
inactive: [1] | [2] | [3] | [4] | [5] | [6] | [7] | [8] | [9] | [10] | [12] | [13] | [14] | [15] | [16] | [17] | [18]
active: [11] 0.0011 µM

C=C(C)C(=O)OCCOC1CC2CC1C1C=CCC21 (stereo not drawn)
inactive: [1] | [2] | [3] | [4] | [5] | [6] | [7] | [8] | [9] | [10] | [12] | [14] | [17] | [19] | [20] | [18]

Nc1c(I)cc(I)c(C(=O)N(CCC(=O)O)c2ccccc2)c1I
inactive: [1] | [2] | [3] | [4] | [5] | [6] | [7] | [8] | [9] | [10] | [11] | [12] | [13] | [15] | [16] | [17] | [19] | [20] | [18]

FC1(F)C(F)(F)C(F)(F)C2(F)C(F)(F)C(F)(F)C(F)(F)C(F)(F)C2(F)C1(F)F (stereo not drawn)
inactive: [1] | [2] | [3] | [4] | [5] | [6] | [7] | [8] | [9] | [10] | [11] | [13] | [14] | [15] | [16] | [19] | [18]

COC(=O)C1=C(C)NC(C)=C(C(=O)OCCc2ccc(N3CCN(C(c4ccccc4)c4ccccc4)CC3)cc2)C1c1cccc([N+](=O)[O-])c1 (stereo not drawn)
inactive: [1] | [2] | [3] | [4] | [5] | [6] | [7] | [8] | [9] | [10] | [11] | [13] | [14] | [16] | [17] | [19] | [20] | [18]

Cc1ccc(C(=O)C(C)CN2CCCCC2)cc1 (stereo not drawn)
inactive: [1] | [2] | [3] | [4] | [5] | [6] | [7] | [8] | [9] | [10] | [16] | [17] | [20]

CN1CCN(c2ccccc2/C=C2\SCCN(c3ccc(Cl)c(Cl)c3)C2=O)CC1
active: [1] 43.3 µM | [8] 45.8 µM | [13] 7.48 µM | [17] 0.77 µM | [18] 54.5 µM
inactive: [2] | [3] | [4] | [5] | [6] | [7] | [9] | [10] | [11] | [14] | [15] | [16]
